Screening results as filed in PubChem.
Vif inh – HIV Vif self-association inhibitors, primary screen, imaging, HEK293T, single point | inhibition, % at 7.49 µM | HEK293T cells, Vif self-association by quenched fluorescence, 24 h | AID 602346, 2012 | 340,000 tested, 0.35% active; in the data active means inhibition above about 50%, passing the limit was not always enough
HSF1 inhib – HSF1 inhibitors in luciferase reporter cells, primary screen, cell-based, NIH3T3, luminescence. NIH3T3-HGL HSE-luciferase, MG132-induced, luminescence 8 h; hits give low values. activity change, negative = inhibition, % at 7.5 µM (by protocol). 300,000 tested, 0.77% active. AID 2098, 2009;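 active means more than half of replicate wells show activity change below -50%, luminescence cut by over half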;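 further: luciferase reports HSF-1 transcriptional activity via heat shock element; 0% = median of DMSO wells and -100% = zero luminescence signal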
HSF1 activator – HSF-1 activators, primary screen, NIH3T3-HGL cells, MG132 stress, luminescence, single point; NIH3T3-HGL HSF-1 luciferase reporter, 8 h; 100% = twice DMSO control signal; activation, % at 9 µM; 300,000 tested, 1.7% active;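 active means mean replicate activation of at least 50% with a set share of replicates each reaching 50%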;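 further: 0% = median of the neutral control wells and 100% = twice that signal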
esBAF inh – Bmi1 luciferase reporter increase in mESCs, primary screen, esBAF inhibitor project, mouse ES cells, Bmi1 luciferase knock-in, single point. 24 h; 100% = twice the neutral-well signal. 350,000 tested, 2% active. reporter increase, % at 12.5 µM. AID 602393, 2012; in the data active means activation above about 40%;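 further: 0% = median of the plate's neutral control wells and 100% = double that signal; a rise in the Bmi1 reporter signal indicates esBAF inhibition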
The depositor's hits bear a star; ? = inconclusive; . = not tested or not shown. This is a sample that favours compounds with a hit; in the whole collection about 3.4% have one here.

SMILES | Vif inh | HSF1 inhib | HSF1 activator | esBAF inh
Cc1ccccc1Cn1nc(C)c(NC(=O)C2c3ccccc3Oc3ccccc32)c1C | . | 53 | 70* | .
COc1ccc(S(=O)(=O)Nc2ccc3c(c2)C(=O)N([C@@H](C)CO)C[C@@H](C)[C@@H](CN(C)C(=O)Nc2cccc4ccccc24)O3)cc1 | . | . | . | 1
Fc1cccc(Cl)c1/C=N/Nc1ccccn1 | -4 | 22 | 36 | 56*
CO[C@@H]1CN(C)C(=O)c2cc(NC(=O)C3CC3)ccc2OC[C@H](C)NC[C@@H]1C | . | . | . | -2
CC(=O)Nc1ccc(S(=O)(=O)Nc2nc3ccccc3nc2Nc2ccc3ccccc3c2)cc1 | -5 | 54 | 106* | .
O=C(NC(=S)Nc1ccc2c(c1)OCCO2)c1ccccc1 | 7 | 1 | -4 | 2
Cc1ccc(NC(=S)Nc2cccc3ccccc23)cc1F | -2 | -55* | -62 | .
C=C(C(=O)c1ccccc1)C(C(=C)C(=O)c1ccccc1)c1ccc(OC)cc1 | 15 | 129 | 143* | .
COc1cc(C(=O)NC2CC3CCCC(C2)N3Cc2ccccc2)cc(OC)c1OC (stereo unspecified) | 2 | -1 | -1 | 2
CC(C)NC(=O)N[C@@H]1C=C[C@H](CC(=O)NCCCN(C)C)O[C@@H]1CO | . | . | . | -1
C=CCn1c(C)cc(C(=O)CSc2nnc(NC(C)C)s2)c1C | . | -59* | -66 | .
CCC(=O)N(C)C[C@@H]1Oc2cc(C#Cc3ccccc3)ccc2S(=O)(=O)N([C@H](C)CO)C[C@H]1C | . | . | . | 6
O=c1oc2ccccc2cc1-c1csc(NN=C2CCCCC2)n1 | -5 | 7 | 23 | 66*
COc1cccc(N2CCN(C(=S)NCc3ccco3)CC2)c1 | -4 | 31 | 55* | -10
C=CCN=c1scc(-c2ccc(F)cc2)n1/N=C/c1ccccn1 | 1 | 27 | 47 | .
O=C(CCSc1ccc(Cl)cc1)NC1CCCCC1 | 5 | 1 | 12 | .
Oc1csc(Cc2nc(-c3ccc(-c4ccccc4)cc3)cs2)n1 | 3 | -15 | -10 | 34
COc1ccc(/C=C/C(=O)Nc2cc(C)nn2-c2nc3ccccc3[nH]2)cc1 | -12 | 144 | 190* | .
CC(Oc1ccc(Cl)cc1Cl)c1nc(-c2ccc(NC(=O)c3ccco3)cc2)no1 (stereo unspecified) | -11 | 27 | 61* | 50*
CC(CCc1ccccc1)NC(=O)CN1CCc2ccccc2C1 (stereo unspecified) | -14 | 51 | 94* | -4
CC(=O)N(C)C[C@H]1Oc2cc(-c3ccccc3F)ccc2S(=O)(=O)N([C@H](C)CO)C[C@@H]1C | . | . | . | 10
Cc1cc(=O)[nH]c(N=N/C(=N/Nc2ccc(O)cc2)c2ccccc2)n1 | -10 | 21 | 38 | 49*
COc1ccc(C)cc1-n1nc2ccccc2n1 | 2 | 0 | 17 | 6
O=C(CSc1nc2ccccc2[nH]1)c1ccccc1F | -9 | 18 | 57* | 52*
O=C(NC(=S)Nc1ccc(N2CCOCC2)cc1)c1ccc2c(c1)OCCO2 | -14 | 9 | 18 | .
SMILES | Vif inh | HSF1 inhib | HSF1 activator | esBAF inh
Cc1cc(NC(=O)c2ccc(C)c(C)c2)no1 | -6 | 18 | 61* | 21
O=[N+]([O-])c1cccc(-c2nc(-c3ccncc3)no2)c1 | -13 | -22 | -37 | 35
COc1ccc(/C=N/NC(=O)c2ccc(N(C)S(=O)(=O)c3ccccc3)cc2)c(OC)c1 | -13 | 9 | 58* | -4
C[C@@H]1CN([C@@H](C)CO)C(=O)c2ccccc2-c2ccccc2CO[C@H]1CN(C)C(=O)Nc1cccc(F)c1 | . | . | . | 13
Cn1c(CCC(=O)OCC(=O)Nc2ccc(Oc3ccccc3)cc2)nc(=O)c2ccccc21 | 4 | 17 | 55* | 0
CC1CCC(NC(=O)CN2C(=O)c3ccccc3S2(=O)=O)CC1 (stereo unspecified) | 59* | . | . | -2
Cc1cccc(/C=C(\c2nc3ccccc3[nH]2)S(=O)(=O)c2ccccc2)c1 | 23 | 241 | 344* | 5
O=C(N=C1c2ccccc2CN1c1ccc(F)c(Cl)c1)c1cccnc1Cl | . | 61 | 69* | .
COc1ccc(S(=O)(=O)Nc2ccc3c(c2)C(=O)N([C@@H](C)CO)C[C@H](C)[C@H](CN(C)S(=O)(=O)c2ccccc2)O3)cc1 | . | . | . | -8
COc1cc(OC)cc(C(=O)Nc2nc3ccccc3[nH]2)c1 | -1 | 8 | 17 | .
CCOC(=O)c1cc2c(s1)-c1c(C)cccc1OC2 | -5 | 20 | 46 | 64*
Cc1ccc(/C=C2\SC(N3CCCCC3)=NC2=O)cc1 | -4 | 15 | 16 | 42*
O=C(CCNC(=O)c1ccc(Br)cc1)Nc1nccs1 | -3 | 4 | 4 | .
O=C(NCCc1ccccc1)c1ccc2c(c1)OCCO2 | 3 | -66* | -69 | -85
C[C@@H]1CN([C@H](C)CO)S(=O)(=O)c2ccc(C#CC3CCCC3)cc2O[C@H]1CN(C)C(=O)Nc1cc(F)ccc1F | . | . | . | 6
Fc1ccc(NC(=S)Nc2nccs2)cc1 | -3 | 23 | 64* | .
CCOC(=O)Cc1csc(NC(=O)c2cnc3sc(C)cn3c2=O)n1 | -9 | 13 | 24 | 47*
O=C(/C=C/c1ccc(Cl)cc1)Nc1nccs1 | 0 | 38 | 63* | .
CCCC(=O)N1CCC1(C)C(=O)Nc1cc(-c2ccccc2)nn1C (stereo unspecified) | 5 | . | . | 55*
CCS(=O)(=O)NCC[C@H]1CC[C@H](NS(=O)(=O)c2cccc(Cl)c2)[C@@H](CO)O1 | . | . | . | -5
CNC[C@H]1Oc2c(NC(=O)Nc3ccccc3)cccc2C(=O)N([C@H](C)CO)C[C@H]1C | . | . | . | -2
COc1ccc(NC(=O)Nc2ccc3c(c2)C(=O)N([C@H](C)CO)C[C@@H](C)[C@H](CN(C)S(=O)(=O)c2ccc(Cl)cc2)OCCCC[C@@H](C)O3)cc1 | . | . | . | 4
CN(C)C(=O)N1CCCC(C(=O)NCc2ccc(F)cc2Cl)C1 (stereo unspecified) | 0 | . | . | -5
Cn1cc(C(=O)N/N=C/c2ccc3c(c2)OCO3)c2ccccc21 | 11 | -1 | 2 | .
Cc1cc(-c2n[nH]c(=S)n2/N=C/C=C/c2ccccc2)n[nH]1 | 2 | 14 | 57* | .
C[C@H]1CN([C@@H](C)CO)C(=O)c2cc(C#CC3CCCCC3)cnc2O[C@@H]1CN(C)S(C)(=O)=O | . | . | . | -1
COc1ccc(C(=O)Nc2cccc([N+](=O)[O-])c2)cc1Br | 74* | 9 | 4 | 22
COc1ccc2nc(NC(=O)CN3CCOCC3)sc2c1 | 9 | -89* | -91 | 15
COn1c(=O)c(-c2ccc(C)cc2)[n+]([O-])c2ccccc21 | 5 | -3 | 18 | 10
COc1ccccc1-c1cc(C(F)(F)F)nc(S(=O)(=O)CCCC(=O)N2CCOCC2)n1 | 20 | ? | -60 | 10
